Results: PubChem BioAssay AID977607 (Broad Institute, 2014)
Among all 1,500 compounds or so, about 460 (31%) were called active. Not shown: some 1% with an inconclusive outcome.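 How the source made its calls: active means curve reaches 40% activation over neutral controls at an AC40 no higher than the top valid tested concentration; inconclusive means no clear call, values can overlap the other calls; inactive means signal moving opposite to the expected increase, and the rest.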 Only a sample is shown. Entries with a potency or affinity are not part of this list.

test: GLuc-reported insulin release enhancers, glucose-stimulated beta cells – cell-based, INS-1E, Gaussia luciferase, luminescence, cherry-pick, set 2, dose response (AID 977607); details: INS-1E GLuc insulin secretion reporter, 2-3 h, active compounds read high; at 35 µM, 100% = signal doubled over neutral wells unless noted;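 further: 0% = median of the plate neutral control wells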

Max activation, inactive:
CCc1nc2ccc(C(=O)N(C)CCCN(C)C)cn2c1N(C=O)CCC(C)C -21.2% [at 1.2 µM, 100% = signal doubled over neutral wells]
O=C(O)CNS(=O)(=O)c1ccc2c(c1)Cc1cc(S(=O)(=O)NCC(=O)O)ccc1-2 -16.4% [at 0.0016 µM, 100% = signal doubled over neutral wells]
Cc1cc(-c2ccc(Br)cc2)n2nc(C)cc2n1 -25.9% [at 0.005 µM, 100% = signal doubled over neutral wells]
c1ccc(-c2nc(NCC3CC3)nc3ccsc23)cc1 -19.8%
COc1cc2[nH]c(-c3ccc(C)cc3)cc(=O)c2cc1OC -18.5% [at 3.8 µM, 100% = signal doubled over neutral wells]
CC(=O)NN1C(=O)c2ccccc2NC1c1ccccc1O (configuration not stated) -23.9% [at 0.42 µM, 100% = signal doubled over neutral wells]
O=C(Cn1nnc(-c2ccccc2)n1)N=Nc1c(O)[nH]c2ccccc12 32.5%
COc1ccc2nc3ccccc3nc2c1NC(=O)c1ccc(Cl)cc1 -10.8% [at 0.046 µM, 100% = signal doubled over neutral wells]
COc1cc(Cl)c(C)cc1NC(=O)c1ccccc1NC(=O)CN1CCN(C(C)=O)CC1 -25.4% [at 3.8 µM, 100% = signal doubled over neutral wells]
COc1cc2c(cc1OC)C(Nc1ccccc1)=NC(C)(C)C2 -20.4% [at 0.005 µM, 100% = signal doubled over neutral wells]
Cc1cc(Oc2cccnc2)ccc1NC(=O)Cc1cn(C)c2ccccc12 -32.7%
O=C(Nc1ccccc1C(=O)N/N=C/c1ccccc1)c1ccco1 -16.8% [at 0.0016 µM, 100% = signal doubled over neutral wells]
Cc1cc(C(=O)NC(C)CCC(C)C)c2ccccc2n1 (configuration not stated) 29.7% [at 1.2 µM, 100% = signal doubled over neutral wells]
CCNC(=O)C1(C)CCCN1Cc1cccc(C(F)(F)F)c1 (configuration not stated) -24%
CCCCNC(=O)C1(C)CCN1C(=O)Cc1cccc2ccccc12 (configuration not stated) 11.1% [at 0.015 µM, 100% = signal doubled over neutral wells]
CCOc1ccc(C(=O)NCC(=O)Nc2cc(C)ccn2)cc1OCC -21.2% [at 11 µM, 100% = signal doubled over neutral wells]
Cn1c(=O)n(Cc2ccccc2Br)c2ccccc21 20.4% [at 0.0016 µM, 100% = signal doubled over neutral wells]
O=c1[nH]nc(-c2ccc(F)cc2)cc1Cc1cccs1 13.5% [at 3.8 µM, 100% = signal doubled over neutral wells]
Clc1ccc(-c2cc(CN3CCOCC3)no2)cc1 -22.2% [at 11 µM, 100% = signal doubled over neutral wells]
CCNc1nc(NCC)nc(N(C)/N=C/c2ccco2)n1 24.3% [at 11 µM, 100% = signal doubled over neutral wells]
COc1cc(C(C(=O)NC2CCCC2)N(Cc2ccco2)C(=O)c2snc(C(N)=O)c2N)cc(OC)c1OC (configuration not stated) 22.3% [at 0.015 µM, 100% = signal doubled over neutral wells]
COc1ccc(C2C3CCCCC3(O)CCN2C(=O)c2cccs2)cc1 (configuration not stated) -22.1% [at 0.046 µM, 100% = signal doubled over neutral wells]
CC1CCC(NCCNC(=O)c2ccco2)CC1 (configuration not stated) -20.4%
Cc1cc(Br)c2c(c1)C1(OCCO1)C(=O)N2 -12%
O=C1c2cccnc2C(Nc2ccc(F)c(Cl)c2)N1Cc1cccs1 (configuration not stated) -13.1% [at 0.135 µM, 100% = signal doubled over neutral wells]
CC(=O)c1cccc(NC2c3ncccc3C(=O)N2Cc2ccco2)c1 (configuration not stated) 50.6% [at 11 µM, 100% = signal doubled over neutral wells]
C=CCN1C(=O)CSc2ccc(C(=O)OCC)cc21 -11.5% [at 3.8 µM, 100% = signal doubled over neutral wells]
CCCN(Cc1nnc(-c2ccccc2Cl)o1)C(=O)c1cc2ccccc2o1 -17% [at 11 µM, 100% = signal doubled over neutral wells]
Cc1cc(C)cc(N(C(=O)C(F)(F)F)C(C(=O)NC2CCCCC2)c2cccs2)c1 (configuration not stated) 37.1% [at 0.42 µM, 100% = signal doubled over neutral wells]
Cc1ccc(S(=O)(=O)N2CCN(C(=O)COC(=O)c3ccc(O)cc3)CC2)c(C)c1 -39.9%
N#CC1=C(N)Oc2n[nH]c(-c3ccc(F)cc3)c2C1c1cccnc1 (configuration not stated) 43%
COc1ccc(S(=O)(=O)N(C)CC(=O)Nc2ccc3c(c2)OCCO3)cc1OC 41.6% [at 0.0016 µM, 100% = signal doubled over neutral wells]
O=C(O)Cc1ccc(NS(=O)(=O)c2ccc3c(c2)OCCO3)cc1 -23.1% [at 0.0016 µM, 100% = signal doubled over neutral wells]
O=C(N=C1SC2CS(=O)(=O)CC2N1c1ccc(F)c(Cl)c1)C1CC1 (configuration not stated) -16.2% [at 0.046 µM, 100% = signal doubled over neutral wells]
Cc1cc2nc(-c3ccccc3O)[nH]c2cc1C -13.8% [at 0.42 µM, 100% = signal doubled over neutral wells]
Cc1ccc(NC(=O)c2cc(-c3ccccc3O)n[nH]2)cc1C 17.3%
O=C(c1cc(-c2ccc(F)cc2)nc2ccccc12)N1CCN(C2CCS(=O)(=O)C2)CC1 (configuration not stated) -24.6% [at 0.0016 µM, 100% = signal doubled over neutral wells]
CC(=O)c1cccc(N(CC(=O)NC2CCCCC2)C(=O)Cn2nnc(-c3ccccc3)n2)c1 -24.8% [at 0.0016 µM, 100% = signal doubled over neutral wells]
CCOc1nc(-c2ccccc2)c2cc(Br)ccc2n1 13.2%
COc1ccc(C(=O)Nc2nnc(-c3ccco3)s2)cc1 -13.7% [at 0.135 µM, 100% = signal doubled over neutral wells]
NC(=O)C1CCN(C(=O)CCNS(=O)(=O)c2ccccc2F)CC1 14.1% [at 1.2 µM, 100% = signal doubled over neutral wells]
CCn1cc(C(=O)O)c(=O)c2cc(F)c(N3CCN(C(=S)NC(=O)c4cccc(C)c4)CC3)cc21 -20.5%
CCOc1ccc(CCNC(=O)COC(=O)c2cccc(N(C)C)c2)cc1OCC -44%
CC(C)CC(=O)Nc1cccc(-c2nc3ncccc3o2)c1 -18.2% [at 0.0016 µM, 100% = signal doubled over neutral wells]
COc1ccc(S(=O)(=O)N2CCCCC2)cc1NC(=O)C1CCCC1 -27.7% [at 0.135 µM, 100% = signal doubled over neutral wells]
CN1CCN(c2ccc(NC(=O)c3ccc(Oc4ccccc4)cc3)cc2)CC1 -14.3% [at 0.015 µM, 100% = signal doubled over neutral wells]
O=C(NCc1ccccc1)c1cccnc1Sc1ccccc1 14.4% [at 3.8 µM, 100% = signal doubled over neutral wells]
CCOCCCn1c(SCc2ccccc2)nnc1-c1ccncc1 27.1% [at 1.2 µM, 100% = signal doubled over neutral wells]
CNc1nc(-c2ccccc2)cc(-c2ccccc2)n1 -32.2%
CC(C)Cc1nc2n[nH]c(N)c2c2c1COC(C)(C)C2 33.4%
CCCCOc1ccc(SCCCN2CCOCC2)cc1 -17.1% [at 11 µM, 100% = signal doubled over neutral wells]
CC(=O)Oc1ccccc1C(=O)OCCN=C1NS(=O)(=O)c2ccccc21 -19.1% [at 0.046 µM, 100% = signal doubled over neutral wells]
CCOC(=O)c1cc(-c2ccc(Cl)s2)nc2c1c(C)nn2C 61.3%
N#Cc1cccnc1Nc1cccc(Cl)c1 31.6%
CCNC(=O)C1(C)CCCN1C(=O)c1cc(OC)c(OC)c(OC)c1 (configuration not stated) -19.1% [at 0.135 µM, 100% = signal doubled over neutral wells]
O=C(Nc1cccc(Cl)c1)Nc1nc(-c2ccc(Cl)cc2)cs1 -37.7% [at 11 µM, 100% = signal doubled over neutral wells]
CC(=O)Nc1ccc(Nc2nc(-c3c(C)nc4ccccn34)cs2)cc1 -20% [at 11 µM, 100% = signal doubled over neutral wells]
